Laboratory results as given in PubChem BioAssay AID504847 (National Center for Advancing Translational Sciences (NCATS), 2011).
Among all 400,000 compounds or so, about 3,700 (0.93%) were called active. Inconclusive results (about 3%) are left out. The call rests on the fitted dose curve; in most records, active means well fitted inhibition curve with a large enough effect; inconclusive means small, poorly fitted or top-dose-only effect, or another doubt; inactive means no such curve, though single readings can be large or run the other way. For the sample, actives were picked, then their nearest neighbours and some compounds at random. A structure can be active in one record and inactive in another.

Target: Vitamin D3 receptor (Homo sapiens) (UniProt P11473)
Sequence (P11473 whole entry, looked up): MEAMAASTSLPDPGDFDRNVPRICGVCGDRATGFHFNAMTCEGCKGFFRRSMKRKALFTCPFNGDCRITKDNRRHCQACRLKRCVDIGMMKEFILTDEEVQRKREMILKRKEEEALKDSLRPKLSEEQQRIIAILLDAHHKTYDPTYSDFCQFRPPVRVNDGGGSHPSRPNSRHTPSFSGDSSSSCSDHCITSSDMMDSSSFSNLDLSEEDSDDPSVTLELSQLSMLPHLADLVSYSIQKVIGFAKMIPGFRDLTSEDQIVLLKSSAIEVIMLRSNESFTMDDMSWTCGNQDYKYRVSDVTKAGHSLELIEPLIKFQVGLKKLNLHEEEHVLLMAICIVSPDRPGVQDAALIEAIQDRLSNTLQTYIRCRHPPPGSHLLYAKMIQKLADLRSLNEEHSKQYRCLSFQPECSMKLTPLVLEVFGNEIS
Experiment: Inhibitors of the vitamin D receptor (VDR): qHTS
Conditions: VDR-SRC2-3 peptide fluorescence polarization, 2 h; max response, negative = inhibition: hits give low values
Excerpt: The vitamin D receptor (VDR) is a ligand-activated transcription factor and is partially responsible for the regulation of the endocrine system. This includes the transcriptional regulation of genes involved in the production of the parathyroid hormone (PTH) and the regulation of the blood calcium level. High levels of PHT can cause hypercalcemia in the case of primary and tertiary hyperparathyroidism. The VDR-mediated gene regulation, activated by its ligand 1,25-dihydroxyvitamin D3 (1,25-(OH)2D3), is governed by the recruitment of coactivators. Our hypothesis is that small molecules, with the ability to inhibit the interaction between VDR and certain coactivators, are able to selectively modulate VDR-mediated transcription. Our long term objective is the application these VDR-coactivator inhibitors to study the role of VDR-coactivator binding for specific VDR regulated genes. Ultimately, these molecules can be developed into new treatments for hypercalcemic hyperparathyroidism. No small molecule or non-peptide inhibitors are known for the VDR-coactivator interaction.
In a collaboration between the University of Wisconsin, Milwaukee and the NIH Chemical Genomics Center (NCGC) a HTS-compatible enzymatic assay was developed. The assay uses fluorescence polarization as its read-out to measure the inhibition between VDR and coregulator peptide SRC2-3 exerted by small molecules. This assay was used to screen the NIH Molecular Libraries Small Molecule Repository (MLSMR).
NIH Chemical Genomics Center [NCGC]
NIH Molecular Libraries Probe Centers Network [MLPCN]
Assay Submitter (PI): Alexander Arnold, University of Wilwaukee
Both solutions are kept at 4 deg C and protected from light and dispensed using a Kalypsys dispenser. Then 23nl of compounds and controls are added with Kalypsys pintool. […] Plate is centrifuged at 1000 RPM for 15 seconds to remove any residual bubbles. The plate is then incubate at ambient room temperature for 2 hours.
On the % scale 0 is the no-effect control and ±100 the full control effect; potency means the concentration at half of the fitted maximal effect.

| Structure (SMILES) | max response, negative = inhibition | Potency |
| --- | --- | --- |
| COC(=O)c1sc(-c2ccc(C(C)(C)C)cc2)cc1NC(=O)/C=C/C(=O)O |  | 28.2 µM (active) |
| CCOC(=O)C1CCCN(C(=O)CN(c2ccc(OC)cc2)S(=O)(=O)c2c(C)noc2C)C1 (stereo unspecified) | -22.5% (inactive) |  |
| CC(C)(C)OC(=O)C1=C(CO)CS[C@@H]2[C@H](NC(=O)Cc3ccccc3)C(=O)N12 | -17.3% (inactive) |  |
| Cc1ccc(NC(=O)CSc2nc3c([nH]c4ccccc43)c(=O)n2-c2ccccc2)cc1Cl | 5.44% (inactive) |  |
| Cc1nn(CC(=O)N2CCN(c3cccc(C(F)(F)F)c3)CC2)c(=O)c2cc3sccc3n12 | -6.46% (inactive) |  |
| CCCn1c2ccccc2c2cnn(CC(=O)NCCCOC(C)C)c(=O)c21 | 4.17% (inactive) |  |
| CC1CCc2noc(NC(=O)c3ccc([N+](=O)[O-])cc3)c2C1 (stereo unspecified) | 20% (inactive) |  |
| CC(C)CC(=O)NC(=S)Nc1cc(C(=O)O)ccc1Cl | -4.96% (inactive) |  |
| Cc1cc(C)c(-c2n[nH]c3c2C(c2ccccc2F)N(CCO)C3=O)c(O)c1 (stereo unspecified) | 7.23% (inactive) |  |
| O=[N+]([O-])c1ccc(S(=O)(=O)N2CCN(c3nc(-c4ccccc4)nc4ccccc34)CC2)cc1 | -8.98% (inactive) |  |
| CCOC(=O)NNc1cc(C(F)(F)F)ccn1 | -1.56% (inactive) |  |
| O=c1cc(O)c(-c2cccc(C(F)(F)F)c2)c(Cl)[nH]1 | 13.8% (inactive) |  |
| CN(C)c1nc(=Nc2cccc(Cl)c2)ss1 |  | 25.1 µM (active) |
| CCN1/C(=C/C(=S)Nc2ccccc2)Sc2ccccc21 |  | 70.8 µM (active) |
| COc1cc(C(=O)N2CCC(c3ccncc3)CC2)cc(OC)c1OC | 6.52% (inactive) |  |
| COc1ccc(C(=O)NC(C)CCc2ccccc2)c(OC)c1 (stereo unspecified) | -15.7% (inactive) |  |
| O=C(C1CCCN(S(=O)(=O)c2cccc3nonc23)C1)N1CCN(c2ccccc2F)CC1 (stereo unspecified) | -15.4% (inactive) |  |
| Cc1cccc(NC(=O)Cn2nc(-c3ccc(Cl)cc3)c3ccccc3c2=O)c1 | 4.43% (inactive) |  |
| O=C(c1csnn1)N1CCC[C@@]2(CCN(c3cccc(-c4ccccc4)c3)C2)C1 |  | 44.7 µM (active) |
| Cc1ccnc(-n2sc3ccccc3c2=O)n1 |  | 25.1 µM (active) |
| CCOc1ccc(CC(=O)NCCc2csc3nc(-c4ccccc4F)nn23)cc1 | 13.3% (inactive) |  |
| Cc1ccccc1NC(=O)Cn1c(=O)n(CCc2ccccc2)c(=O)c2ccccc21 | -10.9% (inactive) |  |
| COc1ccc(-c2nc3ccccc3s2)cc1NC(=O)COc1ccccc1C | 1.1% (inactive) |  |

| Structure (SMILES) | max response, negative = inhibition | Potency |
| --- | --- | --- |
| Cc1cc(C)nc(NS(=O)(=O)c2ccc(NC(=O)c3cc(=O)c4ccc(C)c(C)c4o3)cc2)n1 | 19.7% (inactive) |  |
| Cc1cc(NC(=O)c2ccc(-c3ccc(Cl)cc3)o2)cc(-c2nc3ncccc3o2)c1O | -16% (inactive) |  |
| CCOC(=O)c1c(NC(=O)c2ccc(S(=O)(=O)N(CC)CC)cc2)sc2c1CCCCC2 | -15.3% (inactive) |  |
| COc1ccccc1CNC(=O)c1ccc(NC(=O)N2CC(C)Sc3ccccc32)cc1 (stereo unspecified) | -3.93% (inactive) |  |
| CCc1ccc(NC(=O)CN2CCSc3ccc(S(=O)(=O)N4CCCC4)cc32)cc1 | 9.86% (inactive) |  |
| COc1cc(C2CC(=O)N3CN(Cc4ccccc4)CSC3=C2C#N)ccc1OCc1ccccc1 (stereo unspecified) |  | 22.4 µM (active) |
| O=C(/C=C/c1cccc(F)c1)NC1CC1 | 0.0804% (inactive) |  |
| COCCNC(=O)c1ccc2c(c1)N(Cc1cccc(Cl)c1)C(=O)c1ccccc1S2(=O)=O | 5.24% (inactive) |  |
| CC(=O)c1cc(-c2ccccc2)[nH]c1N1CCCC1 | 0% (inactive) |  |
| Cc1ccc(-c2nnc3ccc(SCC(N)=O)nn23)cc1 | -9.24% (inactive) |  |
| CC(=O)OC1CCC2(O)CC1(C)CCC1C2CC1(C)C (stereo unspecified) | -16.3% (inactive) |  |
| O=C1CC(c2ccccc2)CC2=C1C(c1ccco1)n1nc(C(F)(F)F)nc1N2 (stereo unspecified) | -0.088% (inactive) |  |
| Cc1nn(-c2ccc(N3CCCCC3)nn2)c(C)c1CCC(=O)NCc1ccc(F)cc1 | 11.6% (inactive) |  |
| CCc1ccc(NC(=O)c2cc(S(=O)(=O)N3CCCC(C)C3)cn2C)cc1 (stereo unspecified) | 9.47% (inactive) |  |
| COc1cc(OC)cc(C(=O)NCCc2csc3nc(-c4ccccc4F)nn23)c1 | 1.56% (inactive) |  |
| CC(=O)c1cccc(NC(=O)c2cc(C)nn2-c2ccccc2)c1 | -12.6% (inactive) |  |
| COc1ccc(-n2ccnc(NCCc3ccc(Cl)cc3)c2=O)cc1OC | 6.6% (inactive) |  |
| Cc1cccn2c(=O)c3cc(C(=O)NC4CCCCC4)sc3nc12 | 8.23% (inactive) |  |
| CC(C)c1ccc(C2C(C#N)=C(N)Oc3c2oc(CO)cc3=O)cc1 (stereo unspecified) | -3.81% (inactive) |  |
| COc1ccc(CCC(=O)NCc2ccc3c(c2)CCN3C(=O)c2ccc(F)cc2)cc1 | 1.51% (inactive) |  |
| CCOC(=O)c1c(NC(=O)CSc2nccc(=O)[nH]2)sc(C)c1C | -12.3% (inactive) |  |
| Cc1cccc(N2CCN(C(=O)Cn3ncc4c5ccccc5n(C)c4c3=O)CC2C)c1 (stereo unspecified) | 4.17% (inactive) |  |
| CCOCCn1ccc2c(OCC(=O)NCc3ccc(C)cc3)cccc2c1=O | 10.6% (inactive) |  |

| Structure (SMILES) | max response, negative = inhibition | Potency |
| --- | --- | --- |
| O=C(Nc1ccc2nc(SCC(=O)N3CCc4ccccc43)sc2c1)c1ccccc1F | 0.401% (inactive) |  |
| Cc1cccc(C(=O)Nc2ccc(C(=O)/C=C/c3cccs3)cc2)c1 | 5.44% (inactive) |  |
| Cc1ccc(C(=O)Nc2nc(-c3ccccc3)ns2)cc1 | 2.63% (inactive) |  |
| CCNc1ncc2ncc(=O)n(Cc3cccc(OC)c3)c2n1 |  | 50.1 µM (active) |
| CCOc1cc(CNC(=O)c2sc3ncnc(N(C)C4CCCCC4)c3c2C)ccc1OC | 5.17% (inactive) |  |
| Cn1c(N)c(C(=O)COC(=O)/C=C/c2cccc(C(F)(F)F)c2)c(=O)n(C)c1=O | 8.93% (inactive) |  |
| CCCCC/C=C\C/C=C\CCCCCCCCCC(N)=O | -2.13% (inactive) |  |
| COc1cccc(-c2nc(Nc3ccncc3)c3ccccc3n2)c1 | 16.5% (inactive) |  |
| COCCOC(=O)c1sc(=S)n(CCOC)c1N | -9.87% (inactive) |  |
| CCOc1cccc(NC(=O)CSc2ncc(-c3ccc(Cl)cc3)[nH]2)c1 | -19.8% (inactive) |  |
| CC(C)c1ccc(C2CC(=O)N3CN(C4CCCCC4)CSC3=C2C#N)cc1 (stereo unspecified) |  | 14.1 µM (active) |
| Cc1cc(C)c(NC(=O)c2cc3sc(Cl)cc3n2C)c(C)c1 | -11% (inactive) |  |
| O=C(CCN1CCc2ccccc2C(O)(c2ccccc2)C1)c1ccc2c(c1)OCCO2 (stereo unspecified) |  | 35.5 µM (active) |
| O=C(/C=C/c1ccc(Cl)cc1Cl)c1cccnc1 |  | 20 µM (active) |
| Cc1ccccc1NC(=O)Cn1c(=O)n(CCCCC(=O)NCc2ccccc2Cl)c(=O)c2ccccc21 | -9.56% (inactive) |  |
| CCCCNC(=O)c1ccc2c(c1)NC(=O)C(C(C)C)N2 (stereo unspecified) | -3.65% (inactive) |  |
| CCCCOc1ccc(C(=O)N2CC(=O)Nc3ccc(Br)cc3C2c2ccc(F)cc2)cc1 (stereo unspecified) | -9.94% (inactive) |  |
| Cc1ccc(C)c(NC(=S)NNC(=S)Nc2ccc(C(C)C)cc2)c1 |  | 35.5 µM (active) |
| CCN1C(=O)c2ccccc2Sc2ccc(NC(=O)Cc3ccc(OC)cc3)cc21 | 7.46% (inactive) |  |
| O=C(c1cc(-c2ccc(F)cc2)on1)N1CCN(c2ccc(F)cc2)CC1 | -26.1% (inactive) | 70.8 µM (active) |
| Cc1ccc(-c2nc(SCc3ccc(Br)cc3)n3[nH]c(=O)cc3n2)cc1 | 16.1% (inactive) |  |
| Cc1ccc(C2c3[nH]c4ccccc4c3CCN2C(=O)c2cccc(C)c2)cc1 (stereo unspecified) | 4% (inactive) |  |
| CC1CCN(C(=O)c2ccc3c(c2)NC(=O)CN3)CC1 | 8.33% (inactive) |  |

| Structure (SMILES) | max response, negative = inhibition | Potency |
| --- | --- | --- |
| O=C(Cc1ccccc1)Nc1sc2c(c1C(=O)Nc1ccc(Br)cc1)CCC2 | 1.17% (inactive) |  |
| CCc1nnc(NC(=O)C2CC(=O)N(c3ccc4c(c3)OCCO4)C2)s1 (stereo unspecified) |  | 56.2 µM (active) |
| COc1ccc(CNC(=O)CSc2nc3ccccc3nc2Cc2ccccc2)cc1 | -10.7% (inactive) |  |
| Cc1cc(C)cc(NS(=O)(=O)c2cc3c(cc2C)NC(=O)CO3)c1 | -6.49% (inactive) |  |
| OCC(CO)NC1C[C@](O)(CO)[C@@H](O)[C@H](O)[C@H]1O (stereo partly specified) | 1.5% (inactive) |  |
| CNS(=O)(=O)c1cccc(C(=O)NCC2CCCCC2)c1 | 12.7% (inactive) |  |
| Cc1ccc(F)cc1NC(=O)CCSc1nc(-c2ccco2)cc(C(F)(F)F)n1 | 7.81% (inactive) |  |
| CCOC(=O)c1ccc(NC2=CC(c3ccc(OCC)cc3)N(c3ccc(C(=O)OCC)cc3)C2=O)cc1 (stereo unspecified) |  | 28.2 µM (active) |
| CN(C)c1nc(NN)nc(Nc2ccc(F)cc2)n1 | -11.3% (inactive) |  |
| CC(C)(C)c1nnc(NC(=O)C2c3ccccc3Oc3ccccc32)s1 |  | 35.5 µM (active) |
| Cc1c2cnn(-c3ccccc3)c(=O)c2c(C)n1C(C)C(=O)Nc1ccc(Br)cc1F (stereo unspecified) | 11.8% (inactive) |  |
| CCOC(=O)C1CCN(C(=O)Nc2ccc(Cl)cc2)CC1 | 6.67% (inactive) |  |
| CSc1nc(N(C)NC(=O)c2cccc(C)c2)c2ccccc2n1 | 6.12% (inactive) |  |
| Cc1nc2ccn(Cc3cccnc3)c(=O)c2cc1C(=O)N1CCN(c2ccccc2F)CC1 | -2.65% (inactive) |  |
| CCOC(=O)c1ccc(-c2ccc(/C=C(\C#N)C(=O)Nc3ccc(OCC)cc3)o2)cc1 | -4.51% (inactive) |  |
| COc1ccc(C2C(=O)N(C3CCCCC3)CC(=O)N2Cc2ccccc2Cl)cc1OC (stereo unspecified) | 5.49% (inactive) |  |
| COc1ccc(-c2nc(CN3CCC(C(=O)NCc4ccccc4)CC3)c(C)o2)cc1OC | -18.6% (inactive) |  |
| COc1ccc(C(=O)c2oc3ccc(Br)cc3c2NC(C)=O)cc1 | -3.63% (inactive) |  |
| O=C(COC(=O)/C=C/c1cn(-c2ccccc2)nc1-c1cccnc1)Nc1ccc(Cl)cc1Cl | -8.09% (inactive) |  |
| COc1ccc(CC(=O)Nc2ccc(-c3nc4ccccc4s3)c(C)c2)cc1 | -0.795% (inactive) |  |
| Cc1ccc(-c2nc3ccccn3c2Nc2c(C)cccc2C)o1 |  | 79.4 µM (active) |
